Several values for one entry are separate records, joined by “and”; a condition that tells them apart may be missing. Equal values may be shown once. About 83,000 compounds went through this panel and 20% of them were active in at least one assay; those are over-represented in the sample as a whole.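 Plates (96-well) were seeded with cells, treated with compound at one concentration, and incubated for 48 hours before percent growth was determined.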
Experiments:
Test in all cases: NCI-60 one-dose screen, 48 h (100 = growth as untreated, 0 = no growth, -100 = all killed); active = growth percent below 10; inactive = the rest
[1] = tested on: SK-MEL-2 melanoma
[2] = tested on: EKVX NSCLC; details: 10 µM unless noted
[3] = tested on: SN12C renal; details: 10 µM unless noted
[4] = tested on: UO-31 renal
[5] = tested on: TK-10 renal
[6] = tested on: ACHN renal
[7] = tested on: CAKI-1 renal
[8] = tested on: A498 renal
[9] = tested on: CCRF-CEM leukemia; details: 10 µM unless noted
[10] = tested on: MOLT-4 leukemia

Measured: growth

Nc1ccc(Cl)c(S(=O)(=O)O)c1
inactive: [1]; 10 µM unless noted 88.2% | [2] 106% | [3] 96.6% | [4]; 10 µM unless noted 77.9% | [5]; 10 µM unless noted 98.5% | [6]; 10 µM unless noted 97.2% | [7]; 10 µM unless noted 95.2% | [8]; 10 µM unless noted 84% | [9] 106% | [10]; 10 µM unless noted 109%

O=C(O)C#Cc1ccc(Cl)cc1
inactive: [1]; 10 µM unless noted 98.4% | [2] 104% | [3] 98.4% | [4]; 10 µM unless noted 95.6% | [5]; 10 µM unless noted 109% | [6]; 10 µM unless noted 103% | [7]; 10 µM unless noted 95.4% | [8]; 10 µM unless noted 73.1% | [9] 103% | [10]; 10 µM unless noted 87.5%

O=C1CCC(=O)N1CC1CC2CCC1C2 (stereo unspecified)
inactive: [1]; 10 µM unless noted 97.5% and 111% | [2] 99% and 83.1% | [3] 94% and 82.3% | [4]; 10 µM unless noted 101% and 95.5% | [5]; 10 µM unless noted 94.4% and 83.7% | [6]; 10 µM unless noted 100% and 92.2% | [7]; 10 µM unless noted 67.2% and 91.1% | [8]; 10 µM unless noted 119% and 103% | [9] 95.1% and 104% | [10]; 10 µM unless noted 54.1% and 111%

CCCCNC(=O)c1ccccc1C
inactive: [1]; 10 µM unless noted 100% | [2] 94.9% | [3] 98.5% | [4]; 10 µM unless noted 94.4% | [5]; 10 µM unless noted 97.5% | [6]; 10 µM unless noted 104% | [7]; 10 µM unless noted 96.5% | [8]; 10 µM unless noted 126% | [9] 99.7% | [10]; 10 µM unless noted 98.5%

NC1=NC(c2ccccc2)N=C(Nc2ccccc2)N1 (stereo unspecified)
inactive: [1]; 10 µM unless noted 100% and 84.3% | [2] 79.3% and 90.5% | [3] 98.6% and 99.1% | [4]; 10 µM unless noted 105% and 89.7% | [5]; 10 µM unless noted 94% and 102% | [6]; 10 µM unless noted 97.9% and 84.1% | [7]; 10 µM unless noted 74.2% and 93.8% | [8]; 10 µM unless noted 96.3% and 110% | [9] 49.6% and 95.1% | [10]; 10 µM unless noted 65.7% and 71.4%

CS/C(=C\c1ccc(C(=O)c2ccc(C)cc2)n1C)S(C)=O (stereo unspecified)
inactive: [1]; 10 µM 98.8% | [1]; 100 µM 81.4% | [2] 63.8% [100 µM] | [4]; 10 µM 92.2% | [4]; 100 µM 57.8% | [5]; 10 µM 108% | [5]; 100 µM 87% | [6]; 10 µM 87.4% | [6]; 100 µM 83.2% | [7]; 10 µM 75.5% | [7]; 100 µM 63.2% | [8]; 10 µM 108% | [8]; 100 µM 109% | [9] 72.5% [100 µM] | [10]; 10 µM 93.9% | [10]; 100 µM 66.8%

COc1ccc(/C=C/C(=O)O)cc1OC
inactive: [1]; 10 µM unless noted 108% and 101% | [2] 106% and 103% | [3] 101% and 105% | [4]; 10 µM unless noted 100% and 97.5% | [5]; 10 µM unless noted 102% and 92.5% | [6]; 10 µM unless noted 104% and 112% | [7]; 10 µM unless noted 101% | [8]; 10 µM unless noted 104% | [9] 98.1% | [10]; 10 µM unless noted 104% and 108%

CCCC(=O)Oc1ccc2ccccc2c1
inactive: [1]; 10 µM unless noted 104% | [2] 101% | [3] 97% | [4]; 10 µM unless noted 76.8% | [5]; 10 µM unless noted 103% | [6]; 10 µM unless noted 99% | [7]; 10 µM unless noted 103% | [8]; 10 µM unless noted 103% | [9] 90.2% | [10]; 10 µM unless noted 92.3%

C(=N\OCCc1ccccc1)/c1ccccn1
inactive: [1]; 10 µM unless noted 124% and 104% | [2] 115% and 106% | [3] 119% and 109% | [4]; 10 µM unless noted 109% and 98% | [5]; 10 µM unless noted 93.3% and 89.5% | [6]; 10 µM unless noted 110% and 107% | [7]; 10 µM unless noted 105% and 100% | [8]; 10 µM unless noted 96.3% and 85.7% | [9] 106% and 94.6% | [10]; 10 µM unless noted 101% and 93.1%

From PubChem BioAssay (NCI)
